Only some compounds are listed: those with a hit (about 2.4% of all), similar ones and a draw of the others.
D2 antagonist: D2 dopamine receptor (human) antagonism; 340,000 tested, 2% active; inhibition, % at 10 µM; P14416; HEK293 TREx D2 cells, calcium flux, dopamine EC80; in the data active = inhibition above about 30%; inactive = below that, where a call was filed
Target sequence (P14416 whole entry, looked up): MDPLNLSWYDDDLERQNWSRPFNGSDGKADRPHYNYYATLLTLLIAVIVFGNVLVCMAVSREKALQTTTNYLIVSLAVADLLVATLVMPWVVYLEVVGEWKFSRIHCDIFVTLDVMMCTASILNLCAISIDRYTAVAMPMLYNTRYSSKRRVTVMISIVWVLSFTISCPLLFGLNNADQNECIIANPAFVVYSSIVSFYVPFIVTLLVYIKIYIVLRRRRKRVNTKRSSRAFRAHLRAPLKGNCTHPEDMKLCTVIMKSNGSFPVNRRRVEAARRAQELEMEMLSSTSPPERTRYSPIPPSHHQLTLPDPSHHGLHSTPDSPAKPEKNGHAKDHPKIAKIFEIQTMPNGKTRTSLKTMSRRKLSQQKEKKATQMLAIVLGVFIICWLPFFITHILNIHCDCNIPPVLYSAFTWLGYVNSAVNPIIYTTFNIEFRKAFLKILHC
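Calcium mobilization kinetics were recorded at 1 s intervals in tetracycline-induced HEK293 T-REx D2 cells, first for 180 s after compound addition and then 180 s after EC80 dopamine.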
D2 ag-1: human D2 receptor agonism in beta-arrestin assay. P14416. DiscoveRx PathHunter D2 beta-arrestin, luminescence, 90 min; 100% = 57 uM dopamine signal. activation, % (concentration not given with the values). 360,000 tested, 0.084% active; in the data active = activation above about 40%; inconclusive = between about 15% and that limit
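DiscoveRx PathHunter D2 beta-arrestin cells (2,100/well) attached overnight, then compound-stimulated 90 min at 37 C in HBSS/10 mM HEPES/0.1% Tween-20 buffer; beta-galactosidase complementation read by luminescence after 1 h at ambient temperature. Dopamine 57 uM final (EC100) as control.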
D2 PAM-1: human D2 receptor positive allosteric modulation; P14416; DiscoveRx D2 beta-arrestin cells, luminescence, 90 min; 100% = 57 uM dopamine signal; potentiation, % (test concentration not listed); 360,000 tested, 0.23% active; AID 624464; in the data active = potentiation above about 50%; inconclusive = mostly about 30% to 49%
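PathHunter D2 cells, attached overnight at 37 deg C, received compound in DMSO plus dopamine at EC20 (50 nM final) for 90 min at 37 deg C. Beta-arrestin recruitment was read as luminescence after 1 h with detection reagent at ambient temperature.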
D2 ag-2: agonists of human D2 dopamine receptor; P14416; HEK293 T-REx D2 cells, calcium flux agonist mode; activation, % at 2 µM; 340,000 tested, 0.53% active; AID 485358;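 active = activation over 3 SD above normal in the single-dose calcium agonist read, cut at about 30% in these data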
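Tetracycline-induced HEK293 T-REx cells with force-coupled D2 receptor, plated overnight at 30 C, loaded with no-wash calcium dye. After a 10 s baseline, compound was pin-added and calcium flux read kinetically for 180 s; calcium rises flagged agonists.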
D2 PAM-2: positive allosteric modulators of human D2 dopamine receptor | HEK293 T-REx D2, calcium flux, EC20 dopamine potentiation | potentiation, % at 10 µM | 340,000 tested, 0.34% active;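 active = potentiation over 3 SD above the plate norm, cut at about 30% in these data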
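Tetracycline-induced HEK293 T-REx cells force-coupled to calcium signalling expressed D2; compounds were pin-added after a 10 s baseline, read kinetically 180 s, then an EC20 dopamine challenge followed with a further 180 s calcium read.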
A number is an active result; - = inactive; ? = inconclusive; . = not tested or not shown.

SMILES	D2 antagonist	D2 ag-1	D2 PAM-1	D2 ag-2	D2 PAM-2
Cc1ccc(C(=O)N/C(N)=N/c2nc3ccccc3o2)cc1	53.0	-	-	-	-
Cc1sc2ncnc(N3CCCCC3)c2c1C	-	-	-	-	-
CC1CCN(C(=S)NC(=O)c2ccco2)CC1	-	-	-	-	-
Cc1ccc([N+](=O)[O-])c(NC(=O)COC(=O)C2CC3CCCC(C2)C3=O)c1C (stereo not given)	36.4	-	-	-	-
O=C(NCC1CCCO1)C(=Cc1cccc([N+](=O)[O-])c1)C(=O)NCC1CCCO1 (stereo not given)	-	-	-	-	-
CCOC(=O)c1c(C)[nH]c(C(=O)OCc2ccccc2)c1C	-	-	-	-	-
COc1ccc(S(=O)(=O)N2CCOCC2)cc1NC(=O)COc1ccccc1OC	-	-	-	-	-
CC1(C)Cc2c(ccc3ccccc23)/C(=C/C(=O)N2CCCCC2)N1	32.7	-	-	-	-
CCC(C)c1ccccc1OCCCCN1CCCC1 (stereo not given)	65	-	-	-	-
COc1ccc(C(CNC(=O)C(C)(C)Oc2ccc(Cl)cc2)N2CCOCC2)cc1 (stereo not given)	.	-	-	.	.
COc1cc(C)c(/C=C(\C#N)C(=O)Nc2ccc(C)cc2)cc1C(C)C	75	-	-	-	-
O=C(CC1SC(N2CCCCC2)=NC1=O)Nc1ccc(C(=O)O)cc1 (stereo not given)	-	-	-	-	-
CCOC(=O)C1CCN(C(=O)C2CCN(C3=NS(=O)(=O)C(c4ccc(C)c(C)c4)=C3C)CC2)CC1	.	.	.	-	-
COCCCNC(=O)CNC(=O)c1nn(-c2ccc(OC)c(Cl)c2)c(=O)c2ccccc12	50	-	-	-	-
O=C(CN1CCN(CCC(=O)Nc2ccccc2F)CC1)Nc1ccc(F)cc1	-	-	-	-	-
CC(C)[C@@H](COc1ccccc1)N1CCN(Cc2ccccc2)CCC1=O	-	-	-	-	-
O=C(CCN1CCC(c2ccccc2)C1)c1ccc2c(c1)OCCO2 (stereo not given)	87	-	-	-	-
COc1ccc(C)cc1NC(=O)c1cc(S(=O)(=O)N2CCc3ccccc3C2)ccc1F	.	.	.	-	-
O=C(/C=C/c1ccc(Cl)cc1)NC(=S)Nc1ccc(CN2CCOCC2)cc1	-	-	-	35	-
N/C(=N\OC(=O)c1cccc2ccccc12)c1cccc([N+](=O)[O-])c1	-	?	83	-	-
COc1ccc(C(=O)Oc2ccc3c(c2)OCO3)cc1OC	-	-	-	-	-
CCc1cc(C(=O)Cc2cnn(-c3ccccc3)c2)c(O)cc1O	-	-	-	-	-
Clc1ccccc1CN1CCc2nc(N3CCN(c4ncccn4)CC3)ncc2C1	.	.	.	-	-
O=S(=O)(c1ccccc1)N1CCN(CC2CC3C=CC2C3)CC1 (stereo not given)	-	-	-	-	-
O=C(NC(=O)N1CCN(c2cccc(Cl)c2)CC1)c1ccccc1	-	-	-	-	-
SMILES	D2 antagonist	D2 ag-1	D2 PAM-1	D2 ag-2	D2 PAM-2
Cc1nn(C)c(C)c1/C=N/NC(=O)CCn1cc([N+](=O)[O-])cn1	32	-	-	-	-
CC1CN(C(=O)CCC(=O)N2CCN(c3ccccn3)CC2)c2ccccc2O1 (stereo not given)	-	-	-	-	-
CCOc1ccc(NC(=O)c2ccc(F)c(S(=O)(=O)NCc3ccc4c(c3)OCO4)c2)cc1	.	.	.	-	-
COc1ccc(OC)c(NC(=O)CCN2CCN(c3ccccc3F)CC2)c1	-	?	-	-	-
CCOC(=O)C1CCN(Cc2ccc3ccccc3c2)CC1	-	-	-	-	-
CC(O)(CS(=O)(=O)c1ccc(Br)cc1)c1ccccc1 (stereo not given)	31	-	-	-	-
O=c1[nH]c2c(c(=O)[nH]1)CCC2	37	-	-	-	-
CCOC(=O)COn1c(-n2nc(C)cc2C)nc2ccccc2c1=O	33	-	-	-	-
CC(=O)c1ccc(N2CCN(C(=O)CN3C(=O)NC4(CCCCC4)C3=O)CC2)c(F)c1	31	-	-	-	-
CCOc1ccc(NC(=S)NCc2ccc3[nH]c(C)cc3c2)cc1	-	-	-	-	-
CC(=O)c1cccc(NC(=O)CC2SC(N3CCCCC3)=NC2=O)c1 (stereo not given)	45.3	-	-	-	-
CCN(C(C)=O)c1cnc(C=NNC(N)=S)c2ccccc12	.	?	57.0	.	.
O=C(CCN1CCN(Cc2ccccc2)CC1)NNC(=O)c1ccc(Cl)c(Cl)c1	.	-	-	.	.
CSc1ccc(CN2CCC(Cc3ccccc3)CC2)cc1	31	-	-	-	-
Nc1[nH]n2c(=O)c3c(nc2c1N=Nc1ccccc1)CCCC3	37	-	-	-	-
COc1cccc(Cn2cnc3c(N)c(C)c(C)cc32)c1	-	-	-	-	-
CNC(=O)c1c(NC(=O)c2ccc(S(=O)(=O)N(C)c3ccccc3)cc2)sc2c1CCN(C(C)C)C2	-	-	-	84.4	-
Cc1cccc(COc2ccc(/C=C3/C(=O)N(C)C(=S)N3C)cc2)c1	31	-	-	-	-
COc1ccc(CC2(CO)CCN(Cc3ccncc3)CC2)cc1	-	-	-	-	-
COc1ccc(NC(=O)c2cc(-c3ccccc3F)no2)cc1	.	.	.	-	-
CCOc1ccc2c(c1)C(C)=CC(C)(C)N2C(=O)Nc1ccccc1	-	-	-	-	34
Nc1cc(=O)[nH]c(SCC(=O)Nc2cc(Cl)cc(Cl)c2)n1	30	-	-	-	-
CCc1ccccc1NC(=O)Cn1nnc(C(=O)OC)c1C(=O)OC	.	.	.	-	-
CC(C)c1ccc2c(c1)-c1ccccc1S(=O)(=O)N2CC(=O)N1CCCCC1	.	.	.	-	-
CCOc1ccc(-c2c(C(=O)N/N=C(\C)c3cccs3)nnn2-c2nonc2N)cc1	-	-	-	-	74
SMILES	D2 antagonist	D2 ag-1	D2 PAM-1	D2 ag-2	D2 PAM-2
COc1ccc(C(=O)c2c(N)c(C(=O)Nc3ccccc3Cl)c3ccccn23)cc1	.	.	.	.	-
COc1ccc(Nc2ncc3c(n2)CC(c2ccc(OC)cc2)CC3=O)cc1 (stereo not given)	-	-	-	-	.
O=C1C(=O)c2c(C(=O)c3ccccc3)coc2-c2ccccc21	-	?	71	-	-
CCOC(=O)C1=C(COC(=O)COc2ccc(Br)cc2)NC(=O)NC1C (stereo not given)	82.5	-	-	-	-
COc1ccc(/C(N)=N/OC(=O)c2ccc3c(c2)OCO3)cc1OC	-	-	84	-	-
CCOc1ccc(Cl)cc1S(=O)(=O)n1cnc2ccccc21	-	-	-	-	-
O=C(CSc1ncccn1)NC(=O)c1ccccc1	-	-	-	-	34.0
CCc1ccc2occ(CC(=O)Nc3sc4c(c3C(=O)OC)CCC4)c2c1	.	.	.	-	-
